The supplement of paper PMC8728848
About 410 targets per protein were measured; listed, in parts, are those with the strongest signals and a random draw of the rest.

Tests used:
Assay in all cases: glycan array binding signal (z-score within array); higher = stronger binding
Conditions in all cases: glycan notation: IUPAC condensed, linker removed
Fuc(a1-2)Gal(b1-3)GlcNAc = target: Fuc(a1-2)Gal(b1-3)GlcNAc
In short: (§1)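 Columns mapping to the same glycan were averaged after glycan names were converted to IUPAC-condensed notation. The data come from 3228 arrays in the Consortium for Functional Glycomics database, limited to those with an available protein sequence. Binding is reported as a within-array Z-score averaged across arrays of one protein sequence and across linkers.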

[1] = target: Fuc(a1-2)Gal(b1-3)GlcNAc(b1-2)Man(a1-3)[Fuc(a1-2)Gal(b1-3)GlcNAc(b1-2)Man(a1-6)]Man(b1-4)GlcNAc(b1-4)GlcNAc
In short: as §1

[2] = target: Fuc(a1-2)Gal(b1-3)[Fuc(a1-4)]GlcNAc(b1-3)[Gal(b1-4)GlcNAc(b1-6)]Gal(b1-4)Glc
In short: as §1

[3] = target: Fuc(a1-2)Gal(b1-4)GlcNAc(b1-3)GalNAc
In short: as §1

[4] = target: Fuc(a1-2)[Gal(a1-3)]Gal(b1-4)[Fuc(a1-3)]GlcNAc(b1-3)GalNAc
In short: as §1

[5] = target: Fuc(a1-3)[Gal(b1-4)]GlcNAc6S
In short: as §1

Gal(a1-3)Gal = target: Gal(a1-3)Gal
In short: as §1

[6] = target: Gal(a1-3)Gal(b1-3)GlcNAc(b1-2)Man(a1-3)[Gal(a1-3)Gal(b1-3)GlcNAc(b1-2)Man(a1-6)]Man(b1-4)GlcNAc(b1-4)GlcNAc
In short: as §1

[7] = target: Gal(a1-4)Gal(b1-3)GlcNAc(b1-2)Man(a1-3)[Gal(a1-4)Gal(b1-3)GlcNAc(b1-2)Man(a1-6)]Man(b1-4)GlcNAc(b1-4)GlcNAc
In short: as §1

[8] = target: Gal(b1-3)GlcNAc(a1-3)Gal(b1-4)GlcNAc
In short: as §1

[9] = target: Gal(b1-3)GlcNAc(b1-2)Man(a1-3)[Gal(b1-3)GlcNAc(b1-2)Man(a1-6)]Man(b1-4)GlcNAc(b1-4)[Fuc(a1-6)]GlcNAc
In short: as §1

[10] = target: Gal(b1-3)GlcNAc(b1-3)Gal(b1-4)GlcNAc(b1-3)Gal(b1-4)GlcNAc(b1-2)[Gal(b1-3)GlcNAc(b1-3)Gal(b1-4)GlcNAc(b1-3)Gal(b1-4)GlcNAc(b1-6)]Man(a1-6)[Gal(b1-3)GlcNAc(b1-3)Gal(b1-4)GlcNAc(b1-3)Gal(b1-4)GlcNAc(b1-2)Man(a1-3)]Man(b1-4)GlcNAc(b1-4)[Fuc(a1-6)]GlcNAc
In short: as §1

[11] = target: Gal(b1-3)GlcNAc(b1-6)GalNAc
In short: as §1

[12] = target: Gal(b1-3)[Neu5Ac(a2-6)]GalNAc
In short: as §1

[13] = target: Gal(b1-4)GlcNAc(b1-2)[Gal(b1-4)GlcNAc(b1-6)]Man(a1-6)[GlcNAc(b1-4)][Gal(b1-4)GlcNAc(b1-2)Man(a1-3)]Man(b1-4)GlcNAc(b1-4)GlcNAc
In short: as §1

[14] = target: Gal(b1-4)GlcNAc(b1-3)Gal(b1-4)GlcNAc(b1-3)Gal(b1-4)GlcNAc
In short: as §1

[15] = target: Gal(b1-4)GlcNAc(b1-3)Gal(b1-4)GlcNAc(b1-3)Gal(b1-4)GlcNAc(b1-2)Man(a1-3)[Gal(b1-4)GlcNAc(b1-3)Gal(b1-4)GlcNAc(b1-3)Gal(b1-4)GlcNAc(b1-2)Man(a1-6)]Man(b1-4)GlcNAc(b1-4)GlcNAc
In short: as §1

[16] = target: Gal(b1-4)GlcNAc(b1-3)Gal(b1-4)GlcNAc(b1-3)Gal(b1-4)GlcNAc(b1-2)Man(a1-3)[Gal(b1-4)GlcNAc(b1-3)Gal(b1-4)GlcNAc(b1-3)Gal(b1-4)GlcNAc(b1-2)Man(a1-6)]Man(b1-4)GlcNAc(b1-4)[Fuc(a1-6)]GlcNAc
In short: as §1

[17] = target: Gal(b1-4)GlcNAc(b1-3)Gal(b1-4)GlcNAc(b1-3)Gal(b1-4)GlcNAc(b1-3)Gal(b1-4)GlcNAc(b1-2)Man(a1-3)[Gal(b1-4)GlcNAc(b1-3)Gal(b1-4)GlcNAc(b1-3)Gal(b1-4)GlcNAc(b1-3)Gal(b1-4)GlcNAc(b1-2)Man(a1-6)]Man(b1-4)GlcNAc(b1-4)GlcNAc
In short: as §1

[18] = target: Gal(b1-4)GlcNAc(b1-3)Gal(b1-4)GlcNAc(b1-3)Gal(b1-4)GlcNAc(b1-3)Gal(b1-4)GlcNAc(b1-3)Gal(b1-4)GlcNAc(b1-2)Man(a1-3)[Gal(b1-4)GlcNAc(b1-3)Gal(b1-4)GlcNAc(b1-3)Gal(b1-4)GlcNAc(b1-3)Gal(b1-4)GlcNAc(b1-3)Gal(b1-4)GlcNAc(b1-2)Man(a1-6)]Man(b1-4)GlcNAc(b1-4)[Fuc(a1-6)]GlcNAc
In short: as §1

[19] = target: Gal3S(b1-3)[Fuc(a1-4)]GlcNAc
In short: as §1

GlcA(b1-3)Gal = target: GlcA(b1-3)Gal
In short: as §1

[20] = target: GlcNAc(a1-4)Gal(b1-4)GlcNAc
In short: as §1

[21] = target: GlcNAc(b1-3)Gal(b1-4)GlcNAc(b1-3)Gal(b1-4)GlcNAc(b1-3)Gal(b1-4)GlcNAc(b1-3)Gal(b1-4)GlcNAc(b1-2)Man(a1-3)[GlcNAc(b1-3)Gal(b1-4)GlcNAc(b1-3)Gal(b1-4)GlcNAc(b1-3)Gal(b1-4)GlcNAc(b1-3)Gal(b1-4)GlcNAc(b1-2)Man(a1-6)]Man(b1-4)GlcNAc(b1-4)GlcNAc
In short: as §1

Kdn(a2-3)Gal(b1-3)GalNAc = target: Kdn(a2-3)Gal(b1-3)GalNAc
In short: as §1

[22] = target: Man(a1-2)Man(a1-3)[Man(a1-6)]Man(a1-6)[Man(a1-2)Man(a1-3)]Man(b1-4)GlcNAc(b1-4)GlcNAc
In short: as §1

[23] = target: Man(a1-3)[Man(a1-6)]Man(a1-6)[Man(a1-3)]Man(b1-4)GlcNAc(b1-4)GlcNAc
In short: as §1

[24] = target: Neu5Ac(a2-3)Gal(b1-3)[Neu5Ac(a2-6)]GalNAc
In short: as §1

[25] = target: Neu5Ac(a2-3)Gal(b1-4)GlcNAc(b1-2)Man(a1-3)[Neu5Ac(a2-6)Gal(b1-4)GlcNAc(b1-2)Man(a1-6)]Man(b1-4)GlcNAc(b1-4)GlcNAc
In short: as §1

[26] = target: Neu5Ac(a2-3)Gal(b1-4)GlcNAc(b1-3)Gal(b1-4)GlcNAc(b1-3)Gal(b1-4)GlcNAc(b1-2)Man(a1-3)[Neu5Ac(a2-3)Gal(b1-4)GlcNAc(b1-3)Gal(b1-4)GlcNAc(b1-3)Gal(b1-4)GlcNAc(b1-2)Man(a1-6)]GalNAc
In short: as §1

[27] = target: Neu5Ac(a2-3)Gal(b1-4)[Fuc(a1-3)]GlcNAc6S
In short: as §1

[28] = target: Neu5Ac(a2-6)Gal(b1-4)GlcNAc(b1-3)Gal(b1-4)GlcNAc(b1-3)Gal(b1-4)GlcNAc(b1-2)Man(a1-3)[Neu5Ac(a2-6)Gal(b1-4)GlcNAc(b1-3)Gal(b1-4)GlcNAc(b1-3)Gal(b1-4)GlcNAc(b1-2)Man(a1-6)]GalNAc
In short: as §1

[29] = target: Neu5Ac(a2-8)Neu5Ac(a2-3)Gal(b1-3)GalNAc(b1-4)[Neu5Ac(a2-8)Neu5Ac(a2-3)]Gal(b1-4)Glc
In short: as §1

[30] = target: Neu5Gc(a2-8)Neu5Gc(a2-6)Gal(b1-4)GlcNAc
In short: as §1

B1: HA-61200 (Pseudomonas aeruginosa), Q02SP8_PSEAB (protein)
chain: MNKCYALVWNVSQGCWNVVSEGSRRRGKPAGAKAAIASVLALLGATALAPAYALPSGGTVVGGSANGEIHLSGGNSLSVNQKVDKLIANWDSFSVAAGERVIFNQPSSSSIALNRVIGTKASDIQGRIDANGQVFLVNPNGVLFGRGAQVNVGGLVASTLDITDAEFNGNSSRYRFTGPSTNGVLNHGGAITAAEGGSIALLGAQVDNRGTVLAQMGGVGLGAGSDLTLNFDGNKLLDIRVDAGVANALASNGGLLKADGGRVLMAARTANALLNTVVNSQGAIEARSLRGKNGRIVLDG
B1 was tested, and the “glycan array binding signal (z-score)” value (Fuc(a1-2)Gal(b1-3)GlcNAc) was -1.2, the “glycan array binding signal (z-score)” value [1] was 4.52 and the “glycan array binding signal (z-score)” value [2] was 0.396. The “glycan array binding signal (z-score)” value [3] was -0.278, the “glycan array binding signal (z-score)” value [4] was 1.01 and the “glycan array binding signal (z-score)” value [5] was 1.51. The “glycan array binding signal (z-score)” value (Gal(a1-3)Gal) was -0.38, the “glycan array binding signal (z-score)” value [6] was 5.54 and the “glycan array binding signal (z-score)” value [7] was 9.66. For the same binder, the “glycan array binding signal (z-score)” value [8] was -0.012, the “glycan array binding signal (z-score)” value [9] was 5.22 and the “glycan array binding signal (z-score)” value [10] was 2.44. The “glycan array binding signal (z-score)” value [11] was 0.257, the “glycan array binding signal (z-score)” value [12] was -0.393 and the “glycan array binding signal (z-score)” value [13] was 0.379. For the same binder, the “glycan array binding signal (z-score)” value [14] was -0.492, the “glycan array binding signal (z-score)” value [15] was 3.1 and the “glycan array binding signal (z-score)” value [16] was 3.46. The “glycan array binding signal (z-score)” value [17] was 5.18, the “glycan array binding signal (z-score)” value [18] was 2.6 and the “glycan array binding signal (z-score)” value [19] was 0.232. The “glycan array binding signal (z-score)” value (GlcA(b1-3)Gal) was -0.781, the “glycan array binding signal (z-score)” value [20] was -0.006 and the “glycan array binding signal (z-score)” value [21] was 0.298. For the same binder, the “glycan array binding signal (z-score)” value (Kdn(a2-3)Gal(b1-3)GalNAc) was -0.393, the “glycan array binding signal (z-score)” value [22] was -0.706 and the “glycan array binding signal (z-score)” value [23] was 1.41. For the same binder, the “glycan array binding signal (z-score)” value [24] was -0.092, the “glycan array binding signal (z-score)” value [25] was -0.276 and the “glycan array binding signal (z-score)” value [26] was 3.75. For the same binder, the “glycan array binding signal (z-score)” value [27] was -0.953, the “glycan array binding signal (z-score)” value [28] was 4.49 and the “glycan array binding signal (z-score)” value [29] was -0.215. For the same binder, the “glycan array binding signal (z-score)” value [30] was -0.263.
